# Assay outcomes from PubChem BioAssay.
# Shown is part of a subset that was picked to be rich in hits.
# IDE exosite inh: displaces the probe from the exo-site of human IDE | P14735 | purified IDE, FL-6b probe fluorescence polarization; stronger effect = lower value | z-score at 20 µM | 17,000 compounds, 6.3% hits;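 active = z-score of -3 or lower, meaning strong loss of probe binding signal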;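 note: His-tagged human IDE residues 42-1019 made in E. coli with 30 nM FL-6b probe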
# An asterisk follows results filed as active; ! = repeats disagree.
SMILES,IDE exosite inh
COCC(=O)N1CCCCN2[C@H](CO)[C@H](c3ccc(C#Cc4ccccc4)cc3)[C@@H]2C1,-8.4*
CC(=O)N1[C@H](CO)[C@@H](c2ccccc2)[C@@H]1CN(C)C(=O)c1ccccc1F,0.9
CCCNC(=O)N1C[C@@H]2[C@H](c3ccccc31)[C@@H](CO)N2C(=O)Nc1ccccc1F,-0.32
COCC(=O)N(C[C@@H]1[C@@H](c2ccccc2)[C@@H](CO)N1C(=O)NC(C)C)C(C)C,-0.46
COc1ccc(C#Cc2ccc([C@@H]3[C@@H](CO)N4CCCCN(S(=O)(=O)c5ccccc5)C[C@H]34)cc2)cc1,5.6
CCCC#Cc1ccc([C@@H]2[C@H]3CN(C(=O)c4ccccn4)CC(=O)N3[C@H]2CO)cc1,2.7
COc1cccc(CN2CC3(CCN(S(C)(=O)=O)CC3)c3c(n(C)c4cc(OC)ccc34)[C@@H]2CO)c1,-2.5
CC(C)C#Cc1ccc([C@@H]2[C@H]3CN(C(=O)Nc4ccccc4)CCCCN3[C@H]2CO)cc1,3.1
CC(=O)N1CC(=O)N2[C@H](C1)[C@@H](c1ccc(C#CC(C)C)cc1)[C@@H]2CO,4.4
COCC(=O)N1CC(=O)N2[C@H](CO)[C@H](c3ccc(-c4ccncc4)cc3)[C@@H]2C1,1.4
CC(C)NC(=O)N1[C@@H]2CNC[C@H]1C2c1ccc(/C=C/c2ccccc2)cc1 (stereo not given in full),-1.7
CCC(=O)N1CCCCN2[C@@H](CO)[C@H](c3ccc(/C=C/c4ccccc4)cc3)[C@@H]2C1,-7.2*
COc1ccccc1-c1ccccc1[C@@H]1[C@@H](C#N)N(C(=O)C2CCC2)[C@@H]1CO,5.1
O=S(=O)(Cc1ccccc1)N1CCCCN2[C@H](C1)[C@H](c1ccc(C#Cc3ccccc3)cc1)[C@@H]2CO,5.9
N#C[C@@H]1N[C@H](CO)[C@@H]1c1ccc(-c2ccccc2F)cc1,4.7
CCCNC(=O)N1CCC2(CC1)CN(C(=O)CC1CC1)[C@H](CO)c1c2c2ccc(OC)cc2n1C,-0.24
O=C(Cc1ccccc1)N1CC(=O)N2[C@H](C1)[C@@H](c1ccc(C#Cc3ccccc3)cc1)[C@@H]2CO,-2.8
O=C(C[C@@H]1CC[C@@H]2NC[C@@H](O)COC[C@H]2O1)N1CCc2ccccc2C1,-0.64
CCC(=O)N1[C@H](CO)[C@H](c2ccc(-c3ccccc3OC)cc2)[C@H]1CNC(C)=O,-8.2*
COc1ccc(-c2ccc([C@H]3[C@H](C#N)N(C(=O)c4cccc(F)c4)[C@H]3CO)cc2)cc1,2.6
C/C=C/c1ccc(C2[C@H]3CNC[C@@H]2N3S(=O)(=O)c2cn(C)cn2)cc1 (stereo not given in full),3.9
CCCC(=O)Nc1ccc2c(c1)C(=O)N(C)C[C@@H](OC)[C@H](C)CN(Cc1ccc(F)cc1)[C@H](C)CO2,0.24
CC(C)C#Cc1ccc([C@@H]2[C@@H](CO)N3C(=O)CN(C(=O)NC4CCCC4)C[C@H]23)cc1,-1
O=C(C1CC1)N1CC(=O)N2[C@H](C1)[C@H](c1ccc(Br)cc1)[C@@H]2CO,0.66
COc1cccc(-c2ccc([C@@H]3[C@@H](CO)N4CCCCN(S(=O)(=O)c5cccs5)C[C@@H]34)cc2)c1,-3.2*
SMILES,IDE exosite inh
CN(C)CC(=O)N1CCCCN2[C@H](CO)[C@H](c3ccc(/C=C/c4ccccc4)cc3)[C@@H]2C1,-7.7*
CCC(=O)N1CC(=O)N2[C@H](CO)[C@@H](c3ccc(-c4cccnc4)cc3)[C@@H]2C1,-1.4
O=C(C[C@H]1CC[C@H]2NC[C@H](O)COC[C@@H]2O1)Nc1ccc(-c2ccccc2)cc1,-2
CN1C(=O)c2cc(NS(C)(=O)=O)ccc2OC[C@H]2O[C@H](CC(=O)N3CCOCC3)CC[C@@H]21,-14*
CCC(=O)N1CC(=O)N2[C@H](CO)[C@H](c3ccc(C#Cc4cccc(OC)c4)cc3)[C@H]2C1,-9.8*
COc1ccccc1S(=O)(=O)N(C)C[C@@H]1OCc2cn(nn2)CCCC(=O)N([C@@H](C)CO)C[C@@H]1C,-1.8
CCCC#Cc1ccc([C@@H]2[C@H]3CN(C(=O)NCCC)CC(=O)N3[C@H]2CO)cc1,1.6
COc1ccc2c3c(n(C)c2c1)[C@@H](CO)N(C(=O)C1CCOCC1)CC31CN(C(=O)Nc2cccc(F)c2)C1,0.16
CC(C)NC(=O)N1CC(=O)N2[C@H](CO)[C@@H](c3ccc(/C=C/c4ccccc4)cc3)[C@H]2C1,-6.9*
O=C(CCN1CCCCC1)N[C@H]1CC[C@@H](CC(=O)N2CCC(Cc3ccccc3)CC2)O[C@@H]1CO,0.84
O=C(Cc1cccnc1)N1CC(=O)N2[C@@H](CO)[C@H](c3ccc(C4=CCCC4)cc3)[C@@H]2C1,1
CN1CCCCN2[C@H](CO)[C@H](c3ccc(-c4ccccc4)cc3)[C@H]2C1,4.3
COc1ccc(C#Cc2ccc([C@H]3[C@@H](CO)N4CCCCN(C(=O)Nc5ccccc5F)C[C@@H]34)cc2)cc1,1.7
COc1ccc(-c2ccc([C@H]3[C@@H](CO)N4C(=O)CN(C(=O)c5ccccn5)C[C@@H]34)cc2)cc1,-1.3
CCCNC(=O)N1[C@@H]2Cn3c(cccc3=O)[C@H]1[C@@H](C(=O)N1CCC(Cc3ccccc3)CC1)[C@@H]2CO,0.64
O=C(C1CCOCC1)N1CC(=O)N2[C@@H](CO)[C@H](c3ccc(C4=CCCC4)cc3)[C@@H]2C1,1.1
O=C(C1CCC1)N1CC(=O)N2[C@H](CO)[C@@H](c3ccc(-c4ccccc4F)cc3)[C@@H]2C1,-9.1*
CN(C)CC#Cc1ccc([C@H]2[C@@H](CO)N3CCCCN(S(=O)(=O)c4ccccc4F)C[C@H]23)cc1,6
Cc1cccc(-c2ccc([C@@H]3[C@H]4CN(C(=O)CN5CCOCC5)CC(=O)N4[C@H]3CO)cc2)c1,-15*
CCS(=O)(=O)N1CCCCN2[C@H](CO)[C@@H](c3ccc(C#Cc4ccccc4OC)cc3)[C@@H]2C1,-11*
C[C@H]1CN([C@@H](C)CO)C(=O)c2cc(NC(=O)C3CC3)ccc2O[C@H]1CN(C)S(=O)(=O)c1ccccc1,0.3
O=C(Nc1cccc(F)c1)N1CC(=O)N2[C@H](C1)[C@@H](c1ccc(-c3cccc(F)c3)cc1)[C@@H]2CO,-1.3
COc1cccc(-c2ccc([C@H]3[C@H](CO)N4CCCCN(S(=O)(=O)c5cn(C)cn5)C[C@@H]34)cc2)c1,-0.35
Cc1cccc(-c2ccc([C@@H]3[C@H]4CN(C(=O)NC(C)C)CCCCN4[C@H]3CO)cc2)c1,-12*
C/C=C/c1ccc([C@@H]2[C@H](CO)N(S(C)(=O)=O)[C@H]2CN(CC)C(=O)CC)cc1,6.7
O=C(c1cccnc1)N1CC(=O)N2[C@@H](CO)[C@H](c3ccc(-c4ccccc4F)cc3)[C@@H]2C1,0.46
CCCNC(=O)N1CC(=O)N2[C@H](CO)[C@H](c3ccc(-c4ccc(C)cc4)cc3)[C@@H]2C1,-1.4
CC(C)CC#Cc1ccc([C@@H]2[C@@H](CO)N3C(=O)CN(C(=O)NC4CCCCC4)C[C@H]23)cc1,0.39
CS(=O)(=O)N1CC(=O)N2[C@H](C1)[C@@H](c1ccc(C#Cc3cccc(F)c3)cc1)[C@@H]2CO,0.91
COc1ccc(C[C@H]2CCn3cc(nn3)COCCCNC2=O)cc1,0.76
